Assay results published in PubChem BioAssay (NCATS).
Results filed as inconclusive are left out. Unmarked numbers belong to inactive results. Calls of active or inactive are those of the source. The call rests on the fitted dose curve; in most records, active means well fitted inhibition curve with a large enough effect; inconclusive means small, poorly fitted or top-dose-only effect; inactive means no such curve, though single readings can be large or run the other way.

Target: Cytochrome P450 2C19 (Homo sapiens) (UniProt P33261)
Assay: qHTS for inhibitors of CYP2C19 against the NCATS DSHEA and TCM libraries (AID 1919974)
Settings: CYP2C19 enzyme inhibition, luminescence qHTS; series mostly up to 34.1 µM; activity change, negative = inhibition: at the top concentration
Source text: Assay Development and Screening Technology Laboratory (ADST)
National Center for Advancing Translational Sciences (NCATS), Rockville, MD
National Institute of Health (NIH), Bethesda, Maryland
Dietary Supplements and Natural Products have minor oversight of their safety and efficacy. We assembled a collection of Dietary Supplements and Natural Products (DSNP) as well as Traditional Chinese Medicinal (TCM) Plant extracts, which were screened against an in vitro panel of assays, including a liver cytochrome p450 enzyme panel, CAR/PXR signaling pathways, and P-gp transporter assays, to assess their activity. This pipeline facilitated the interrogation of Natural Product-Drug Interaction (NaPDI) through prominent metabolizing pathways. In addition, we compared the activity profiles of the DSNP/TCM substances with those of an approved drug collection. Many of the approved drugs have well-annotated mechanisms of action (MOA) while the MOAs for most of the DSNP and TCM samples remain unknown. Based on the premise that compounds with similar activity profiles tend to share similar targets or MOA, we clustered the library activity profiles to identify overlap with the NCATS Pharmaceutical Collection to predict the MOAs of the DSNP/TCM substances. Overall, we highlight four significant bioactivity profiles (measured by p-values) as examples of this prediction. To assess broad cytotoxicity, we employed screening against a HepG2 cell line. In addition, transporter-mediated drug interactions are utilized in the characterization of DDIs using a P-glycoprotein (P-gp) assays. To profile potential P-gp activity, a differential cell viability was measured against two cell lines: a parental KB-3-1 human cervical adenocarcinoma cell line and the drug-resistant subline KB-8-5-11 that overexpresses P-gp.
To this end, we profiled both collections for potential CAR and/or PXR activity, employing a previously published 1536-well qHTS assay.
[1] Lee TD, et al. A High-Throughput Screen of a Library of Therapeutics Identifies Cytotoxic Substrates of P-glycoprotein. Mol Pharmacol. Nov 2019;96(5):629-640. doi:10.1124/mol.119.115964
PROTOCOL TABLE (as described by Inglese J, Shamu CE and Guy RK. 2007)
SEQUENCE No. (e.g., 1, 2, 3, etc.); […] (e.g., Cells, Incubation, Reagent, etc.); VALUE; DESCRIPTION.
1; Reagent; 2 uL; cytochrome P450 enzyme and luciferin substrate or buffer only, white solid-bottom Greiner plate.
2; Compounds and control; 16 nL; Kalypsis pintool (Wako USA) equipped with a 1536-well pin head to transfer to the assay plates.
3; Incubation; 15 min; room temperature.
4; Reagent; 2 uL; nicotinamide adenine dinucleotide phosphate (NADPH).
5; Incubation; 30 - 45 min; room temperature in the dark.
6; Reagent; 4 uL; P450-Glo assay detection reagent.
7; Centrifuge; 1000 RPM; 15 seconds.
8; Incubation; 30 min; room temperature.
9; Read; Luminescence; ViewLux plate reader.
NOTES (numbers refer to Sequence numbers above)
1. A 2 uL mixture of corresponding enzymes and luciferin substrate (final concentrations CYP enzyme-specific and pro-luciferin substrate-specific) or minus-enzyme (assay buffer conditions supplied by the manufacturer for respective enzyme isoform; typically, 100 mM KPO4) and luciferin substrate were dispensed using a BioRAPTR FRD (Beckman Coulter, Brea, CA) into columns of a 1536-well white solid-bottom medium binding plate (Greiner Bio-One, Monroe, NC). Five isoforms of cytochrome P450 were used (CYP1A2, CYP2C9, CYP2C19, CYP2D6, and CYP3A4).
2. Substances (final concentrations of most substances ranged from 19.5 nM to 39.8 uM) and controls (CYP-specific) were transferred (16 nL) via pintool (Wako Automation, Richmond, VA). Intraplate controls furafylline (CYP1A2), sulfaphenazole (CYP2C9), ketoconazole (CYP2C19), quinidine (CYP2D6), and ketoconazole (CYP3A4) were used correspondingly.
3. Assay plates were incubated at room temperature for 15 min.
4-5. […]
On the % scale 0 is the no-effect control and ±100 the full control effect; potency means the concentration at half of the fitted maximal effect.

Cytochrome P450 2C19 (Homo sapiens), sequence (P33261 whole entry, looked up): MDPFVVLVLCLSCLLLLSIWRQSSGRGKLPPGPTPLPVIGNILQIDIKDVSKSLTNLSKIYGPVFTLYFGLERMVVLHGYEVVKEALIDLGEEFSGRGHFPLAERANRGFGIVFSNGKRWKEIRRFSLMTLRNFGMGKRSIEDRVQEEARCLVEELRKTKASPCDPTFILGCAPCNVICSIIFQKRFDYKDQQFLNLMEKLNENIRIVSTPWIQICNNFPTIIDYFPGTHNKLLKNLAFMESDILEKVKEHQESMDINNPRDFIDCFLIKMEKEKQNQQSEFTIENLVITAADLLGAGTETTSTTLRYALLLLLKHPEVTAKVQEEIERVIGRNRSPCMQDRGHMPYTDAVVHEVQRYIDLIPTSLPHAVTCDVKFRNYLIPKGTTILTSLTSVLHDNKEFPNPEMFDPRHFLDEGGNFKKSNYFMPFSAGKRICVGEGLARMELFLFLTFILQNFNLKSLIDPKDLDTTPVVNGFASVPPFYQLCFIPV

Row | SMILES | Potency | activity change, negative = inhibition
1 | CCCCCCCCC/C=C/C(=O)CCc1ccc(O)c(OC)c1 | 3.98 µM (active) | 
2 | CC[C@H](CC[C@@H](C)[C@H]1CCC2C3CCC4C[C@@H](O)CC[C@]4(C)C3CC[C@@]21C)C(C)C (stereo not given in full) |  | 35.5%
3 | O=C(O)CC(O)(C(=O)O)C(O)C(=O)O (stereo not given) |  | 22.3%
4 | O=C(/C=C/c1ccc(O)c(O)c1)O[C@@H]1CC(O)(C(=O)O)C[C@@H](OC(=O)/C=C/c2ccc(O)c(O)c2)C1O (stereo not given in full) |  | 9.04%
5 | O=C(O)[C@H]1O[C@@H](Oc2c(-c3ccc(O)c(O)c3)oc3cc(O)cc(O)c3c2=O)[C@H](O)[C@@H](O)[C@@H]1O | 3.98 µM (active) | 
6 | CC(=O)O[C@H]1[C@H](O[C@H]2CC[C@]34C[C@]35CC[C@]3(C)[C@@H]([C@@]6(C)CC[C@@H](C(C)(C)O)O6)[C@@H](O)C[C@@]3(C)[C@@H]5C[C@H](O[C@@H]3O[C@H](CO)[C@@H](O)[C@H](O)[C@H]3O)[C@H]4C2(C)C)OC[C@@H](O)[C@@H]1O |  | -16.8%
7 | CCCCCCCCCC=O |  | 1.22% [at 58.3 µM]
8 | C=C/C(C)=C/C/C=C(\C)CCC=C(C)C | 31.6 µM (active) | 
9 | CCCCCCCC/C=C/CCCCCCCCCC(=O)O |  | -21.6%
10 | CCCCCC(=O)O |  | 28.5% [at 58.3 µM]
11 | CC(C)=CCC[C@](C)(OC1OC(COC2OCC(O)C(O)C2O)C(O)C(O)C1O)[C@H]1CC[C@]2(C)[C@@H]1[C@H](O)C[C@@H]1[C@@]3(C)CC[C@H](OC4OC(CO)C(O)C(O)C4OC4OC(CO)C(O)C(O)C4O)C(C)(C)[C@@H]3CC[C@]12C (stereo not given in full) |  | -2.65%
12 | CC(C)=CCCC(C)=CCCC(C)=CCCC=C(C)CCC=C(C)CCC=C(C)C |  | 22.5%
13 | C=C1C[C@]23CC[C@H]4[C@@](C)(CCC[C@@]4(C)C(=O)O)[C@@H]2CC[C@@]1(O[C@@H]1O[C@H](CO)[C@@H](O)[C@H](O)[C@H]1O[C@@H]1O[C@H](CO)[C@@H](O)[C@H](O)[C@H]1O)C3 |  | 11.1%
14 | CN(CC(=O)O)C(=N)N |  | 36.2% [at 104 µM]
15 | CCCCC/C=C/C(=O)CCc1ccc(O)c(OC)c1 | 7.08 µM (active) | 
16 | OCC1=C[C@@H](O)[C@@H]2C=CO[C@@H](OC3O[C@H](CO)[C@@H](O)[C@H](O)[C@H]3O)[C@H]12 (stereo not given in full) |  | 4.41%
17 | C[C@@H]1OC(O[C@H]2[C@H](O)[C@@H](O)[C@H](OC[C@H]3O[C@@H](OC(=O)[C@]45CCC(C)(C)C[C@@H]4C4=CCC6[C@@]7(C)CC[C@H](OC8OC[C@H](O)[C@H](O)[C@H]8OC8O[C@@H](C)[C@H](O)[C@@H](O)[C@H]8O)[C@@](C)(CO)C7CC[C@@]6(C)[C@]4(C)CC5)[C@H](O)[C@@H](O)[C@@H]3O)O[C@@H]2CO)[C@H](O)[C@H](O)[C@H]1O (stereo not given in full) |  | 0.191%
18 | CC1(C)C2CCC1(C)C(O)C2 (stereo not given) |  | 32.4%
19 | CC12CC3(O)OC(O1)C1(COC(=O)c4ccc(O)cc4)C3CC21OC1OC(CO)C(O)C(O)C1O (stereo not given) |  | -8.33%
20 | C=C(C)[C@H]1CC=C(CO)CC1 | 12.6 µM (active) | 
